# Key:
# Details in all cases: concentration: 1 μM, replicates: in singlicate; n = 1
# MST2 = test system: T1, MST2
# T1 construct: gene STK3
# MST3 = test system: T2, MST3
# T2 construct: gene STK24
# MST4 = test system: MST4
# MTOR = test system: MTOR
# MUSK = test system: MUSK
# MYLK2 = test system: MYLK2
# MYLK4 = test system: MYLK4
# MYLK = test system: MYLK
# MYO3A = test system: MYO3A
# MYO3B = test system: MYO3B
# NDR1 = test system: T3, NDR1
# T3 construct: gene STK38
# NDR2 = test system: NDR2
# NEK10 = test system: NEK10
# NEK11 = test system: NEK11
# NEK1 = test system: NEK1
# NEK2 = test system: NEK2
# NEK3 = test system: NEK3
# NEK4 = test system: NEK4
# NEK5 = test system: NEK5
# NEK6 = test system: NEK6
# 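Further: KINOMEscan kinase panel screen.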
SMILES,%Inh (MST2) [%],%Inh (MST3) [%],%Inh (MST4) [%],%Inh (MTOR) [%],%Inh (MUSK) [%],%Inh (MYLK2) [%],%Inh (MYLK4) [%],%Inh (MYLK) [%],%Inh (MYO3A) [%],%Inh (MYO3B) [%],%Inh (NDR1) [%],%Inh (NDR2) [%],%Inh (NEK10) [%],%Inh (NEK11) [%],%Inh (NEK1) [%],%Inh (NEK2) [%],%Inh (NEK3) [%],%Inh (NEK4) [%],%Inh (NEK5) [%],%Inh (NEK6) [%]
CCn1c(-c2ccccn2)nc2cnccc21 [SB-736398],0,0,0,0,5,3,2,0,18,0,6,0,26,39,100,0,12,10,0,0
COc1ccc(C2=C(Nc3cccc(C(=O)O)c3)C(=O)NC2=O)cc1 [SB-390765],0,9,16,0,9,0,0,14,12,0,2,13,2,30,0,10,31,23,0,13
COc1cc2ncn(-c3cc(OCC4CCCO4)c(C(N)=O)s3)c2cc1OC (centres unmarked) [GSK204607],1,6,0,11,1,0,81,19,15,0,12,10,0,0,11,28,5,0,10,0
Cn1cncc1-c1ccc2ncnc(Nc3ccc(OCc4ccccc4)cc3)c2c1 [GW320571],0,0,0,30,21,20,0,6,0,0,0,0,3,0,0,0,0,11,0,6
COc1ccc(Nc2nccc(-c3cccc(NC(=O)c4cc5cc(F)ccc5[nH]4)c3)n2)cc1 [GSK1229782],24,15,0,21,6,19,11,31,60,0,0,34,40,16,12,3,12,9,29,1
CS(=O)(=O)c1ccc(-c2c(-c3ncn[nH]3)sc(N3CCOCC3)c2C#N)cc1,13,100,0,74,2,12,29,9,4,4,18,0,36,0,4,0,40,0,7,31
Cc1cc(N2Cc3ccccc3C2)nc(Nc2ccc(S(=O)(=O)N3CCOCC3)cc2)n1.Cl [GSK1669917],0,0,0,9,0,0,0,12,0,0,20,0,0,0,0,0,0,9,23,0
CCCc1ccc(S(=O)(=O)NC2CCN(c3ccnc(Nc4ccc(F)cc4)n3)C2)cc1 (centres unmarked) [GSK1379715],0,0,0,0,8,0,0,0,11,0,0,0,3,1,88,0,4,5,10,0
CC1=C(C(=O)Nc2cc3cn[nH]c3cc2F)C(c2ccc(C(F)(F)F)cc2)CC(=O)N1 (centres unmarked) [GSK429286],0,0,0,13,6,0,0,13,0,0,23,0,7,0,0,0,6,24,0,0
COc1cc2ncnc(Nc3ccc4nc(-c5ccccc5)[nH]c4c3)c2cc1OC.Cl [GW282450],0,0,0,16,10,0,8,29,21,0,17,0,14,2,0,0,0,4,29,0
